Results as given in the supplement of paper PMC10849652.
Targets with a hit are over-represented here; the source holds about 8,800 in all. About 0.5% of all pairs of compound and target were hits.

Columns and labels:
Test in all cases: log2 fold change, soluble protein after heating vs DMSO (PISA); higher = thermal stabilisation; K562 lysate, 10 uM; active = over 0.2 and 3.5 SD of the protein, either way, in both replicates (recomputed)
erlotinib = compound: C#Cc1cccc(Nc2ncnc3cc(OCCOC)c(OCCOC)cc23)c1 [erlotinib]
Method in brief: (§1)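 The values are log-two fold changes in thermal stability compared with solvent controls and come from duplicates. They were obtained by TMTpro 16plex LC-MS/MS, with channel sums equalised, on the supernatant after 21,000xg for 90 min. That supernatant came from crude K562 extract at 1 mg/mL protein treated with 10 μM compound for 30 min, heated for 3 min across 48°C-58°C, pooled and brought to 0.5% NP-40 at 4°C.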

[1] = compound: C/C(=N\NC(=O)C1=CC(=CC=C1)S(=O)(=O)N2CCOCC2)/C3=C(C=CC(=C3)Cl)O
Method in brief: as §1

[2] = compound: C1=CC(=CC=C1C2=NC3=C(N2)C=C(C=C3)C(=O)N)OC4=CC=C(C=C4)Cl
Method in brief: as §1

[3] = compound: C1=CC2=C(C=CC(=C2)/C=C\3/C(=O)NC(=NCC4=CC=CS4)S3)N=C1
Method in brief: as §1

[4] = compound: C1=CC2=NC=CN=C2C=C1/C=C/3\C(=O)NC(=O)S3
Method in brief: as §1

[5] = compound: C1=CC=C(C=C1)C2=NC(=C(N2)C3=CC=NC=C3)C4=CC(=C(C=C4)Cl)O
Method in brief: as §1

[6] = compound: C1=CC=C2C(=C1)C3=NNC4=CC=CC(=C43)C2=O
Method in brief: as §1

[7] = compound: C1CCN(C1)C(=O)NC2=CC=CC(=C2)NC3=NC=C(C(=N3)NCCC4=CN=CN4)Br
Method in brief: as §1

[8] = compound: C1CN(CCC1(CC2=CC=C(C=C2)Cl)N)C3=NC=NC4=C3C=CN4
Method in brief: as §1

IRAK-1-4 Inhibitor I = compound: C1COCCN1CCN2C3=CC=CC=C3N=C2NC(=O)C4=CC(=CC=C4)[N+](=O)[O-] [IRAK-1-4 Inhibitor I]
Method in brief: as §1

ibrutinib = compound: C=CC(=O)N1CCC[C@@H](n2nc(-c3ccc(Oc4ccccc4)cc3)c3c(N)ncnc32)C1 [ibrutinib]
Method in brief: as §1

[9] = compound: CC(=O)c1cnc2ccc(-c3cc(Cl)c(O)c(Cl)c3)nc2c1N[C@H]1CC[C@H](CN(C)C)CC1
Method in brief: as §1

ralimetinib = compound: CC(C)(C)Cn1c(N)nc2ccc(-c3[nH]c(C(C)(C)C)nc3-c3ccc(F)cc3)nc21 [ralimetinib]
Method in brief: as §1

[10] = compound: CC(C)(O)CC(=O)NCCn1ccc2ncnc(Nc3ccc(Oc4cccc(C(F)(F)F)c4)c(Cl)c3)c21
Method in brief: as §1

[11] = compound: CC(C)C1=C2N=C(C=C(N2N=C1)NCC3=CC=CC=C3)NCCCCCCN
Method in brief: as §1

[12] = compound: CC1=C(C(CC(=O)N1)C2=CC=C(C=C2)C(F)(F)F)C(=O)NC3=C(C=C4C(=C3)C=NN4)F
Method in brief: as §1

[13] = compound: CC1=C(C2=C(C=C1)C(=O)C3=CC=CC=C3N2CCCN)C
Method in brief: as §1

[14] = compound: CC1=C(C=C(C=C1)NC(=O)C2=CC(=CC=C2)C(C)(C)C#N)NC3=CC4=C(C=C3)N=CN(C4=O)C
Method in brief: as §1

[15] = compound: CC1=C(C=C(C=C1)NC(=O)C2=CC(=CC=C2)N(C)C)NC(=O)C3=CC=C(C=C3)O
Method in brief: as §1

[16] = compound: CC1=CC=C(C=C1)SC2=C3C=C(SC3=CN=C2)C(=O)N
Method in brief: as §1

Measured: log2 fold change

HSD17B10 (UniProt Q99714)
inactive: erlotinib 0.018 | [1] -0.044 | [2] 0.035 | [3] -0.023 | [4] 0.01 | [5] 0.016 | [6] -0.054 | [7] -0.03 | [8] 0.054 | IRAK-1-4 Inhibitor I 0.012 | ibrutinib -0.012 | [9] -0.018 | ralimetinib 0.004 | [10] -0.003 | [11] 0 | [12] -0.026 | [13] -0.031 | [14] -0.018 | [15] -0.007 | [16] -0.025

HMGN4 (UniProt O00479)
inactive: erlotinib 0.015 | [1] 0.238 | [2] 0.063 | [3] -0.056 | [4] 0.017 | [5] 0.048 | [6] 0.293 | [7] 0.201 | [8] -0.044 | IRAK-1-4 Inhibitor I -0.046 | ibrutinib -0.067 | [9] 0.051 | ralimetinib -0.249 | [10] 0 | [11] -0.097 | [12] -0.011 | [13] 0.016 | [14] -0.014 | [15] -0.077 | [16] 0.022

IARS (UniProt P41252)
Sequence of UniProt P41252 (P41252 whole entry, looked up): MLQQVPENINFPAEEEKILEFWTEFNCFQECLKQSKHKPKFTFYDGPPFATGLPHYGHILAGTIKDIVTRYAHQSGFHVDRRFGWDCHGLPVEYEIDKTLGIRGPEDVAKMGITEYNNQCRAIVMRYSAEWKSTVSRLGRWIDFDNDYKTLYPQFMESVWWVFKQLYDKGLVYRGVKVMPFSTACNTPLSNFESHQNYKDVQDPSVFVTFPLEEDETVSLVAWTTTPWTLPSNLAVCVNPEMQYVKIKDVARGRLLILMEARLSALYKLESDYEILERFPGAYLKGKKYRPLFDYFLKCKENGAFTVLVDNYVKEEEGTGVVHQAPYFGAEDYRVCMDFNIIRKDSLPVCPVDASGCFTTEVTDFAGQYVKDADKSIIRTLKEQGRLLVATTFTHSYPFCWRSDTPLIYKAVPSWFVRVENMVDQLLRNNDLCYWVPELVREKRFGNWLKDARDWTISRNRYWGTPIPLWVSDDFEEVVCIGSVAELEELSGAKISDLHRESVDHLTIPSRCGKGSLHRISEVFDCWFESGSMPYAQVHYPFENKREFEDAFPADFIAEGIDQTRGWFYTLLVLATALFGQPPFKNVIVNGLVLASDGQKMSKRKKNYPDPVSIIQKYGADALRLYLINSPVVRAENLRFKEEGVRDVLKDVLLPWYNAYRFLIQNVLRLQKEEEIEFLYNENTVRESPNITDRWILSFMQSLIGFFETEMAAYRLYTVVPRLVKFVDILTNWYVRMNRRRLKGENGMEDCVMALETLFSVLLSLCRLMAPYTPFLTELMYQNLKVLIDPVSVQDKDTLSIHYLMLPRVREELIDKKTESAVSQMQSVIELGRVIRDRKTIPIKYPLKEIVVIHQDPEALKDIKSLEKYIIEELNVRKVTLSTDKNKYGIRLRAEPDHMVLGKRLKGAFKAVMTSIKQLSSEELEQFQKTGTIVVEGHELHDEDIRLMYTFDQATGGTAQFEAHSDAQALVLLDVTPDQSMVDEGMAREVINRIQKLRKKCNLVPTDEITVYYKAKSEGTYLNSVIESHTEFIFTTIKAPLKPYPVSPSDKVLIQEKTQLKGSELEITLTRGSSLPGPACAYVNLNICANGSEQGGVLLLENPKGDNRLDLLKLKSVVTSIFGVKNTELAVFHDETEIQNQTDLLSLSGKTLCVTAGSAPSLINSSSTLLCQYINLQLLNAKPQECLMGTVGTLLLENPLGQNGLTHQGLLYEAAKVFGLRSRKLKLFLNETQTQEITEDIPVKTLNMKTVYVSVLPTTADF
inactive: erlotinib 0.022 | [1] 0.061 | [2] -0.011 | [3] 0.013 | [4] 0.02 | [5] 0.006 | [6] -0.035 | [7] 0.006 | [8] 0.01 | IRAK-1-4 Inhibitor I -0.006 | ibrutinib -0.015 | [9] -0.001 | ralimetinib 0.037 | [10] 0.035 | [11] 0.029 | [12] -0.016 | [13] 0.012 | [14] -0.04 | [15] 0.05 | [16] 0.029

KHK isoform 2 (UniProt P50053)
inactive: erlotinib -0.07 | [1] 0.024 | [2] 0.072 | [3] -0.005 | [4] 0.044 | [5] 0.069 | [6] 0.044 | [7] 0.032 | [8] -0.018 | IRAK-1-4 Inhibitor I 0.084 | ibrutinib 0.023 | [9] 0.039 | ralimetinib 0.001 | [10] -0.032 | [11] -0.033 | [12] 0.013 | [13] -0.025 | [14] 0.185 | [15] -0.033 | [16] -0.04

KDM5C (UniProt P41229)
Sequence of UniProt P41229 (P41229 whole entry, looked up): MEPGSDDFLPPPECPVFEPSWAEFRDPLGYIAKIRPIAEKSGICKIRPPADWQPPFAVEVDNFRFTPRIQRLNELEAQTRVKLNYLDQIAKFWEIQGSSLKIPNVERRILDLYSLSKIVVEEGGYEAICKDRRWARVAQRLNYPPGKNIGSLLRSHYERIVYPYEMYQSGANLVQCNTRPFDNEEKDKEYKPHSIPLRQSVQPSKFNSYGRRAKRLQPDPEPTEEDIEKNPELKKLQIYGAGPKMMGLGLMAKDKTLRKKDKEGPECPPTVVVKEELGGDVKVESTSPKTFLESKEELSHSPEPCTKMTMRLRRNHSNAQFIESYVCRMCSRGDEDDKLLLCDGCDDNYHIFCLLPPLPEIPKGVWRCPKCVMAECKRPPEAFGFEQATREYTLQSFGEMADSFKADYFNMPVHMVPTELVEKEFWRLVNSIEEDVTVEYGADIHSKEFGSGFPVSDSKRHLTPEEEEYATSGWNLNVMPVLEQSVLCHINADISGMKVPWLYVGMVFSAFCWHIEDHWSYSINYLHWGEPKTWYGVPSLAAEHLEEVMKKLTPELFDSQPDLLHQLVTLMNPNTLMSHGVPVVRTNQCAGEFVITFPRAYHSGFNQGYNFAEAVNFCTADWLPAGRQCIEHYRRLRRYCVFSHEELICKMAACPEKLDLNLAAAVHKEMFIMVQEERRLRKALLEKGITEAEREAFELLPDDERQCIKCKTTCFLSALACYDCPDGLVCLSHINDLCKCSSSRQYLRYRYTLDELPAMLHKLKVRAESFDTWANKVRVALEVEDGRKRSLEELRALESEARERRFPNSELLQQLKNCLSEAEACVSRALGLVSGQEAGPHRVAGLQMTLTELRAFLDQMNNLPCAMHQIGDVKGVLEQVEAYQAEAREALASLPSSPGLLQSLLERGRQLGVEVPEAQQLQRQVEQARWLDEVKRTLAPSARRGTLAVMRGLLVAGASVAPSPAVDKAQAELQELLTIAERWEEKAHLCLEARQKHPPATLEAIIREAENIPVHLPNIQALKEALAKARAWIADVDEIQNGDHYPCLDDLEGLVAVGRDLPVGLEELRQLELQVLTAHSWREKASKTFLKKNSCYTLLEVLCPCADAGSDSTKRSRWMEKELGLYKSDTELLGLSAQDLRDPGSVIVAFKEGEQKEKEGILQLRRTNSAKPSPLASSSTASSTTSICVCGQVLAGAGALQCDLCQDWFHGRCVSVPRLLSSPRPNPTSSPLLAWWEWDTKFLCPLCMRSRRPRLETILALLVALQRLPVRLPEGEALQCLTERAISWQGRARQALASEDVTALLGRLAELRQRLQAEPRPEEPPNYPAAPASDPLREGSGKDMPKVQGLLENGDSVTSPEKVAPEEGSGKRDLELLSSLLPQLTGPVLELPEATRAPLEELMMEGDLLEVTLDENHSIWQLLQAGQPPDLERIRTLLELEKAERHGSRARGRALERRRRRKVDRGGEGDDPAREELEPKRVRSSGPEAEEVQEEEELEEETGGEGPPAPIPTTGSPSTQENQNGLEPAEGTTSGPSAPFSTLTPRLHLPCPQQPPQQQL
inactive: erlotinib 0.052 | [1] 0.017 | [2] 0.022 | [3] -0.059 | [4] -0.009 | [5] -0.041 | [6] -0.031 | [7] -0.053 | [8] -0.002 | IRAK-1-4 Inhibitor I 0.01 | ibrutinib 0.089 | [9] -0.132 | ralimetinib 0.005 | [10] -0.02 | [11] 0.015 | [12] 0.01 | [13] 0.012 | [14] -0.013 | [15] 0.031 | [16] 0.001

INTS7 (UniProt Q9NVH2)
active: [4] 0.441 | [14] 0.543
inactive: erlotinib 0.076 | [1] -0.183 | [2] -0.01 | [3] 0.041 | [5] -0.044 | [6] 0.026 | [7] -0.019 | [8] 0.035 | IRAK-1-4 Inhibitor I 0 | ibrutinib 0.012 | [9] 0.061 | ralimetinib 0.083 | [10] -0.024 | [11] 0.023 | [12] 0.023 | [13] -0.09 | [15] 0.007 | [16] 0.039

GTF2I (UniProt P78347)
inactive: erlotinib -0.005 | [1] 0.016 | [2] -0.02 | [3] 0.018 | [4] 0.008 | [5] -0.003 | [6] -0.034 | [7] -0.002 | [8] -0.031 | IRAK-1-4 Inhibitor I -0.007 | ibrutinib -0.004 | [9] -0.002 | ralimetinib 0.007 | [10] -0.004 | [11] 0.012 | [12] -0.007 | [13] 0.005 | [14] -0.027 | [15] 0.033 | [16] -0.001

IARS2 (UniProt Q9NSE4)
inactive: erlotinib -0.025 | [1] 0.014 | [2] 0.026 | [3] 0.005 | [4] 0.013 | [5] -0.007 | [6] -0.043 | [7] -0.01 | [8] 0.054 | IRAK-1-4 Inhibitor I 0.016 | ibrutinib -0.006 | [9] -0.008 | ralimetinib -0.005 | [10] 0.007 | [11] -0.025 | [12] -0.031 | [13] 0.016 | [14] 0.005 | [15] 0.013 | [16] -0.031

HK2 (UniProt P52789)
inactive: erlotinib 0.013 | [1] 0.007 | [2] -0.045 | [3] 0.019 | [4] -0.01 | [5] 0.026 | [6] -0.027 | [7] -0.016 | [8] 0.004 | IRAK-1-4 Inhibitor I -0.002 | ibrutinib 0.021 | [9] -0.005 | ralimetinib 0.019 | [10] 0.006 | [11] -0.029 | [12] -0.007 | [13] 0.006 | [14] 0.008 | [15] 0.002 | [16] 0.011

IFNGR1 (UniProt P15260)
Sequence of UniProt P15260 (P15260 whole entry, looked up): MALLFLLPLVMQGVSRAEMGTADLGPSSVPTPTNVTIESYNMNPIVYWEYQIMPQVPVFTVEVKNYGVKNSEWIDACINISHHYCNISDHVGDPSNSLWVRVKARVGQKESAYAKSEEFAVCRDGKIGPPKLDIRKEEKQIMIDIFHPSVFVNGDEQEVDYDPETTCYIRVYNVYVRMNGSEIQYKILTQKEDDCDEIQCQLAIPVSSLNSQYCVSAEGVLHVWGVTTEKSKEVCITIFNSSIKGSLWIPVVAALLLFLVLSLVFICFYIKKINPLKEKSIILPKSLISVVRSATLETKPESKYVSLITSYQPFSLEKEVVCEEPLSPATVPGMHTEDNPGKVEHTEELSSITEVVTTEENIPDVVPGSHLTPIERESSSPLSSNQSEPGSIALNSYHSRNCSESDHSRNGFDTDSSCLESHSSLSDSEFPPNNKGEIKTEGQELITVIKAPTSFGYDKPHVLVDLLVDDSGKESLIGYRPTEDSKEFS
inactive: erlotinib 0.06 | [1] -0.064 | [2] 0.07 | [3] -0.134 | [4] -0.127 | [5] -0.021 | [6] -0.264 | [7] -0.075 | [8] 0.073 | IRAK-1-4 Inhibitor I 0.107 | ibrutinib -0.033 | [9] -0.12 | ralimetinib -0.018 | [10] -0.256 | [11] -0.014 | [12] 0.162 | [13] -0.077 | [14] 0.017 | [15] 0.073 | [16] -0.213

INTS14 (UniProt Q96SY0)
Sequence of UniProt Q96SY0 (Q96SY0 whole entry, looked up): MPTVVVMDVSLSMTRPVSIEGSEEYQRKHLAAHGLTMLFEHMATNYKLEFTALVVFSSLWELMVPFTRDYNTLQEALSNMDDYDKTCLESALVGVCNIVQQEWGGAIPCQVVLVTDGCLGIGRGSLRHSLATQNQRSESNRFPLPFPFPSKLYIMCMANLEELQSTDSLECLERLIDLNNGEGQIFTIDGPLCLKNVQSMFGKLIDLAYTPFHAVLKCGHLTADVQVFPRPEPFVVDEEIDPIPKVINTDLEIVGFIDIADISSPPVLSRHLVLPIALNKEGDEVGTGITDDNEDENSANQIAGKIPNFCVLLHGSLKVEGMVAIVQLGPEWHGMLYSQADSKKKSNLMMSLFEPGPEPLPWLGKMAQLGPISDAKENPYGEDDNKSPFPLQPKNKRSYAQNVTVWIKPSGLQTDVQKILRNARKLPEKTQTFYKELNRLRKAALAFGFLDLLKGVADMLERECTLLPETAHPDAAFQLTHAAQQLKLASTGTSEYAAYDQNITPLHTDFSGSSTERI
inactive: erlotinib 0.007 | [1] -0.13 | [2] 0.025 | [3] 0.008 | [4] -0.012 | [5] -0.001 | [6] 0.018 | [7] -0.01 | [8] 0 | IRAK-1-4 Inhibitor I 0.006 | ibrutinib -0.006 | [9] -0.008 | ralimetinib 0.023 | [10] -0.012 | [11] -0.048 | [12] -0.003 | [13] -0.029 | [14] -0.004 | [15] 0.006 | [16] -0.01

HSP90AA4P (UniProt Q58FG1)
inactive: erlotinib -0.064 | [1] 0.994 | [2] 0.097 | [3] 0.018 | [4] -0.129 | [5] 0.023 | [6] -0.003 | [7] -0.032 | [8] -0.09 | IRAK-1-4 Inhibitor I 0.081 | ibrutinib 0.026 | [9] -0.123 | ralimetinib -0.011 | [10] -0.055 | [11] 0.021 | [12] -0.071 | [13] -0.045 | [14] 0.073 | [15] 0.097 | [16] -0.051

IMPDH1 isoform 6 (UniProt P20839)
Sequence of UniProt P20839 (P20839 whole entry, looked up): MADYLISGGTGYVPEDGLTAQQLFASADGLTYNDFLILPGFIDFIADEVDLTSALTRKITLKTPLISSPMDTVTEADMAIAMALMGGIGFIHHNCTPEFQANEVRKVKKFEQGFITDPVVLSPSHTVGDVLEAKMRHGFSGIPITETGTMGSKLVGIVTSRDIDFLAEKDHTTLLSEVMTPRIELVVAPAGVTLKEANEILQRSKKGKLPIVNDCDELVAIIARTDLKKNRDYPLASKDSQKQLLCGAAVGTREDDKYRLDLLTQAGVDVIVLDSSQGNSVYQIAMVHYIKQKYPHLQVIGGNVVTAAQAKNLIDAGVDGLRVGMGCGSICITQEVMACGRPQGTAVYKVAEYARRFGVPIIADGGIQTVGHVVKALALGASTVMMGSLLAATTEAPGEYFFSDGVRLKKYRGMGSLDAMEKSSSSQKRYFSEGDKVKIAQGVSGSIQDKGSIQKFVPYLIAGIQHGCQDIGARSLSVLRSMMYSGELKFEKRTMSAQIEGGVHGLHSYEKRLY
inactive: erlotinib 0.018 | [1] 0.036 | [2] -0.031 | [3] 0.009 | [4] -0.001 | [5] -0.001 | [6] 0.017 | [7] 0.028 | [8] 0.032 | IRAK-1-4 Inhibitor I 0.003 | ibrutinib -0.007 | [9] 0.009 | ralimetinib 0.034 | [10] -0.007 | [11] 0.01 | [12] -0.039 | [13] 0.033 | [14] 0.014 | [15] -0.005 | [16] -0.004

GIT1 (UniProt Q9Y2X7)
Sequence of UniProt Q9Y2X7 (Q9Y2X7 whole entry, looked up): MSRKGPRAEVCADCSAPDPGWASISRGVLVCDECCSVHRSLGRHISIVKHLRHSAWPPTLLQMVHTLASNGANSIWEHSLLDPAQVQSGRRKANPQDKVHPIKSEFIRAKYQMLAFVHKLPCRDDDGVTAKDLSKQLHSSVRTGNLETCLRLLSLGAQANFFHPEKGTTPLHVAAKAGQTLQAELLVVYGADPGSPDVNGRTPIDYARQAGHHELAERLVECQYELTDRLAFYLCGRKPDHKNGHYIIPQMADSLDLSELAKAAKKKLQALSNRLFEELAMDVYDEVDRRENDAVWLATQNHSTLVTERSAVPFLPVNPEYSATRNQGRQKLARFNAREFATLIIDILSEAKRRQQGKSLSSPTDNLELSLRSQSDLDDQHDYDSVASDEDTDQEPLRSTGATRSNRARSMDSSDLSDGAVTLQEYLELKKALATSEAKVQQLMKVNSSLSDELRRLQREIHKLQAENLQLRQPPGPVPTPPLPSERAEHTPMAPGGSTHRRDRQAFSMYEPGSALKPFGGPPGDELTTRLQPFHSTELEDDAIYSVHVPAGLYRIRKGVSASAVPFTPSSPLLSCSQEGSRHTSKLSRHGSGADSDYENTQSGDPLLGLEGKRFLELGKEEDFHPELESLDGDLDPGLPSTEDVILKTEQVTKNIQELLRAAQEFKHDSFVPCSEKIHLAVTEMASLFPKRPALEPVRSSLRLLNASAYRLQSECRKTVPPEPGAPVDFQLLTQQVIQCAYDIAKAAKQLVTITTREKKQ
inactive: erlotinib -0.003 | [1] 0.011 | [2] -0.039 | [3] 0.054 | [4] -0.014 | [5] -0.014 | [6] -0.009 | [7] 0 | [8] -0.011 | IRAK-1-4 Inhibitor I 0.017 | ibrutinib 0.075 | [9] -0.002 | ralimetinib -0.042 | [10] 0.033 | [11] -0.004 | [12] -0.074 | [13] -0.012 | [14] 0.044 | [15] -0.007 | [16] 0.024

IGF2BP2 (UniProt Q9Y6M1)
inactive: erlotinib 0.022 | [1] 0.049 | [2] -0.041 | [3] -0.032 | [4] 0.031 | [5] 0 | [6] -0.08 | [7] -0.023 | [8] 0.051 | IRAK-1-4 Inhibitor I -0.022 | ibrutinib 0.035 | [9] 0.007 | ralimetinib 0.056 | [10] 0.035 | [11] 0.007 | [12] -0.008 | [13] -0.036 | [14] -0.075 | [15] 0.006 | [16] 0.056

ITPKA (UniProt P23677)
inactive: erlotinib 0.021 | [1] -0.042 | [2] 0.041 | [3] 0.043 | [4] 0.006 | [5] 0.046 | [6] 0.006 | [7] -0.07 | [8] 0.011 | IRAK-1-4 Inhibitor I -0.013 | ibrutinib 0.043 | [9] -0.009 | ralimetinib 0.007 | [10] -0.044 | [11] 0.011 | [12] 0.023 | [13] 0.002 | [14] -0.012 | [15] 0.022 | [16] 0.026
